# Assay results from PubChem BioAssay AID720724 (Broad Institute, 2013).
# Potency and affinity values are given separately. Values without a mark were called inactive.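 How the source made its calls: active means signal falls with a fitted half-maximal dose at most twice the top dose, in every run; inconclusive means steady partial drop, poor fit, or runs disagree; inactive means flat, rising or too weak in every run.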
# Test: inhibitors of control Renilla luciferase reporter, dose response, counter-screen for Shn3 3'UTR targeting project, Clone20-Shn3RL cells, dual-Glo, cherry-pick, set 2 (AID 720724)
# Details: renilla luciferase luminescence, 24 h; series mostly up to 35 µM; activity change, negative = inhibition: at the top concentration
row,SMILES,"activity change, negative = inhibition [%]"
1,Cc1ccc(-c2nc3ncccc3o2)cc1NC(=O)c1sc2ccccc2c1Cl,-12.5
2,CCCCOCCCNc1ncnc2c1[nH]c1ccccc12,-8.33
3,CCN(CC)Cc1c(O)ccc2c1O/C(=C\C=C\c1ccccc1)C2=O,-25
4,Cc1cccc(CSc2cccc3cccnc23)c1,33.3
5,Fc1ccc(-n2nnnc2-c2cnc(-c3cccs3)nc2C(F)(F)F)cc1,-25
6,Cc1ccc(NC(=O)c2cc(S(=O)(=O)NCCC3=CCCCC3)ccc2F)cc1F,-40
7,CCN(CC)c1ccc(NC(=O)CN2C(=O)CSc3ncccc32)c(C)c1,-30
8,COc1ccc(CNC(=O)C(c2ccc(C)cc2)N(Cc2cccs2)C(=O)c2ccc3c(c2)OCCO3)cc1 (configuration not stated),0
9,CCOC(=O)c1cn(CC(=O)Nc2cccc(Cl)c2C)nn1,-30
10,Cc1cc(C(=O)COC(=O)c2ccccc2O)c(C)n1Cc1cccs1,-29.2
11,Cc1ccc(CNC(=O)c2cc3c(C)nc4ccccc4c3o2)cc1,-22.5
12,CC(=O)Nc1ccc(OCC(=O)Nc2ccc(Cl)c(S(=O)(=O)N3CCOCC3)c2)cc1,-40
13,COc1ccc(-n2ncc3c(N4CCCCC4)ncnc32)cc1,-12.5
14,O=C(NCCc1ccccc1)c1ccc2c(c1)OCCO2,0
15,Cc1cccc(-c2noc(CN(C(=O)C(c3ccccc3)c3ccccc3)C(C)C)n2)c1,-10
16,c1ccc(-c2noc(-c3ccc4ccccc4c3)n2)nc1,-20
17,CCCn1c(C)cc(C(=O)CN2C(=O)c3ccccc3S2(=O)=O)c1C,20
